Data taken from ChEMBL document CHEMBL4513216, “Probing the Open Global Health Chemical Diversity Library for Multistage-Active Starting Points for Next-Generation Antimalarials” (ACS Infect Dis, 2020).
Out of some 69,000 compounds screened, about 8,600 (12%) showed an effect of 50% or more. Only a selection was taken, and strong results are over-represented in it overall.

Each molecule was assayed on Plasmodium berghei (assay: Screen against P. berghei liver stage (PbLuc), transformed with Luciferase, at 10uM). Settings: tested at 10 uM.
Format: functional, HepG2

First: Cc1nn(C)c2c(=O)n(Cc3ccccc3)nnc12
Second: O=C(CC(F)(F)F)N1C[C@H]2CC[C@@H](C1)N(Cc1ccccc1)C2=O
The INHIBITION of the first is higher: 28.89% for the first, 26.9% for the second.

Compared with COc1ccnc(N2C[C@H]3CC[C@@H](C2)N(CC2CCC2)C3=O)n1, CC(=O)N1CC(C(=O)N2CCCC(Cn3ccnc3C)C2)C1 (stereo not drawn) is lower in INHIBITION: 32.1% for the first, -3.7% for the second.

Compared with CC(C)N1CC(C(=O)NCc2ccnc(-n3cccn3)c2)CC1=O (stereo not drawn), COc1cc2c(cc1CNCc1ccnc(-n3cccn3)c1)OC(C)C2 (stereo not drawn) is higher in INHIBITION: -28% for the first, 67.8% for the second.

First: COc1cc2c(cc1CNC(=O)Cc1cc(C)[nH]n1)OC(C)C2 (stereo not drawn)
Second: COc1cc2c(cc1CNC(=O)Cc1cc(C)on1)OC(C)C2 (stereo not drawn)
The INHIBITION of the first is lower: 46.6% for the first, 47.4% for the second.

Compared with COc1cccc(CNCc2cccnc2-n2cccn2)c1OC, COc1cc2c(cc1CNCc1cccnc1-n1cccn1)OC(C)C2 (stereo not drawn) is higher in INHIBITION: 16.2% for the first, 68.9% for the second.

Compared with COc1ccc(CNCc2ccnc(N3CCOCC3)c2)c(OC)c1, COc1cc2c(cc1CNCc1cccnc1OC)OC(C)C2 (stereo not drawn) is higher in INHIBITION: 29.6% for the first, 60.2% for the second.

Compared with COc1cc2c(cc1CNC(=O)Cc1ccc(C)nc1)OC(C)C2 (stereo not drawn), Cc1cnn(Cc2cc(F)ccc2F)c1NC(=O)CNC(=O)C1CC1 is higher in INHIBITION: -25.3% for the first, 72.3% for the second.

Going from O=S(=O)(Cc1ccccc1)N1CCCn2cnc(CN3CCCC3)c2C1 to c1cncc(N2CCCn3nnc(CN4CCCCC4)c3C2)c1, the INHIBITION rises from -17.7% to 70.3%.

Compared with O=C(CCn1cccn1)N1CCC(c2nnc(-c3ccccn3)o2)CC1, O=C(Cc1cccnc1)N1CCC(c2nnc(-c3ccccn3)o2)CC1 is lower in INHIBITION: 44.9% for the first, 1.5235% for the second.

Compared with Cc1cc(-c2ccc(=O)n(C3CCN(C(=O)C4CCC4)CC3)n2)c(C)o1, CC(=O)Nc1ccsc1C(=O)N1CC[C@H]2CC[C@@H](C1)N2C is higher in INHIBITION: -30.9% for the first, 33.3% for the second.

First: Cc1cnn(Cc2cc(F)ccc2F)c1NC(=O)NC1CC1
Second: CC(=O)Nc1c(C)cnn1Cc1cc(F)ccc1F
The INHIBITION of the first is higher: 35.6% for the first, -8.21% for the second.

Going from CCC(=O)NCC(=O)Nc1c(C)cnn1Cc1cc(F)ccc1F to Cc1cnn(Cc2cc(F)ccc2F)c1NC(=O)C1CCOCC1, the INHIBITION rises from 44.2% to 72.3%.

Going from Cc1cnn(Cc2cc(F)ccc2F)c1NC(=O)C1COCCO1 (stereo not drawn) to Cn1ncc2c1CN(Cc1ccc(F)cc1)CC2COCC1CC1 (stereo not drawn), the INHIBITION rises from 2.01% to 8.67%.

Going from Cc1ccc(N2CCCC(Nc3nn4cc(C)nc4s3)C2)nn1 (stereo not drawn) to Cc1cnn(CC2CCCCN2C(=O)c2csc(C)n2)c1 (stereo not drawn), the INHIBITION rises from -17.7% to 23.5%.

Going from Cc1cnn(CCC(=O)N2CCN(c3ccc(C#N)cn3)CC2)c1 to CCN(CC)Cc1ccc(C(=O)N2CCCC2Cn2cc(C)cn2)o1 (stereo not drawn), the INHIBITION falls from 5.9% to -4.3%.

Going from CC(=O)N1CCCn2nc(CNS(=O)(=O)N3CCC(C)CC3)cc2C1 to CN1CCC2(CC1)CN(C(=O)c1onc3ccccc13)CCCN2C, the INHIBITION rises from 15.7% to 24.2%.

Compared with c1cncc(N2CCCn3nnc(COCC4CC4)c3C2)c1, c1cncc(CN2CCCn3nnc(COCC4CC4)c3C2)c1 is higher in INHIBITION: 20.6% for the first, 64.7% for the second.

Compared with Cn1nc(COCC2CC2)c2c1CN(CC1CC1)CC2, Cc1ccc(CN2CCc3c(COCC4CC4)nn(C)c3C2)s1 is higher in INHIBITION: 21.6% for the first, 59.3% for the second.

Compared with Cc1ccc(CN2CCc3c(COC(C)C)nn(C)c3C2)s1, Cc1ccc(CN2CCCn3nnc(COCCN(C)C)c3C2)s1 is higher in INHIBITION: 22.2% for the first, 54.8% for the second.

First: Cn1ncc2c1CN(Cc1cccnc1)CC2COCC1CC1 (stereo not drawn)
Second: Cn1ncc2c1C(COCC1CC1)CN(Cc1cccnc1)C2 (stereo not drawn)
The INHIBITION of the first is higher: 53.5% for the first, 43.9% for the second.

First: O=C1CCCN1Cc1nnn2c1CN(c1cccnc1)CCC2
Second: c1cncc(N2CCCn3nnc(CN4CCOCC4)c3C2)c1
The INHIBITION of the first is lower: 6.67% for the first, 7.67% for the second.

First: Cn1ncc2c1C(COCC1CC1)CN(Cc1ccncc1)C2 (stereo not drawn)
Second: Cn1cc(CN2Cc3c(cnn3C)C(COCC3CC3)C2)cn1 (stereo not drawn)
The INHIBITION of the first is lower: 22.2% for the first, 47.9% for the second.

Going from c1cc(CN2CCCn3nnc(COCC4CC4)c3C2)ccn1 to COc1ccc(CN2CCCn3nnc(COCC4CC4)c3C2)cc1, the INHIBITION falls from 42.1% to 16.8%.

Going from COCCNC(=O)c1cc(C2CC2)nc2onc(C3CCNC3)c12 (stereo not drawn) to COCCCNc1nc(CNC(=O)C2CCC2)cc(-c2ccco2)n1, the INHIBITION falls from 25.1% to -3.34%.

First: COCCN1CCC(C)(c2cc(O)[nH]n2)CC1
Second: CCc1n[nH]c(C2CN(Cc3nnc(C4CC4)n3C)CCO2)n1 (stereo not drawn)
The INHIBITION of the first is higher: 9.05% for the first, -17.5% for the second.

Going from COc1ccc(NC(C)=O)cc1S(=O)(=O)Nc1ccon1 to CN(C)c1ccc(C(=O)Nc2ccn(CC(N)=O)n2)cn1, the INHIBITION falls from 35.7% to -15%.

Compared with CN(C)c1ccc(CC2CCN(c3cnccn3)CC2)nn1, O=C(NCC1CCC1)c1ccnc(-n2ccnc2)c1 is higher in INHIBITION: -18.8% for the first, -13.6% for the second.

First: Cc1ccc(CN2Cc3c(cnn3C)C(COCC3CC3)C2)s1 (stereo not drawn)
Second: Cc1ccc(CN2CCCn3nnc(COCC4CC4)c3C2)s1
The INHIBITION of the first is higher: 65.6% for the first, 23.3% for the second.

Going from CC(Oc1cc(Cl)cc(Cl)c1)C(=O)NCCC(=O)N(C)C (stereo not drawn) to CCC1=N[C@@]2(CC[C@@H]3CN(CC(=O)N(C)C)C[C@@H]32)C(=O)N1CC(C)C, the INHIBITION falls from 30.7% to 29%.

Going from CCCc1n[nH]c(C2CN(Cc3nnc(C4CC4)o3)CCO2)n1 (stereo not drawn) to CCCc1n[nH]c(C2CN(Cc3nnc(C4CCC4)o3)CCO2)n1 (stereo not drawn), the INHIBITION falls from 52% to -25.8%.

First: CC(C)(C)c1n[nH]c(C2CN(Cc3nnc(C4CC4)o3)CCO2)n1 (stereo not drawn)
Second: CCc1n[nH]c(C2CN(Cc3nnc(C4CC4)o3)CCO2)n1 (stereo not drawn)
The INHIBITION of the first is lower: -3.2% for the first, 13.3% for the second.

First: Cc1n[nH]c(C2CN(Cc3nnc(C4CC4)n3C)CCO2)n1 (stereo not drawn)
Second: CCCc1n[nH]c(C2CN(Cc3nnc(C4CC4)n3C)CCO2)n1 (stereo not drawn)
The INHIBITION of the first is lower: 33.7% for the first, 50.1% for the second.

Going from CCc1n[nH]c(C2CN(Cc3nc(C4CC4)no3)CCO2)n1 (stereo not drawn) to CCc1n[nH]c(C2CN(Cc3nnc(C4CCC4)o3)CCO2)n1 (stereo not drawn), the INHIBITION falls from 64.9% to 9.14%.

First: COc1ccccc1-n1cc(C(=O)NCCCn2ccnn2)cn1
Second: Cc1nc2c(c(=O)[nH]1)CCN(C(=O)c1cccc3nccnc13)C2
The INHIBITION of the first is lower: -12.5% for the first, 46% for the second.
